Laboratory results taken from PubChem BioAssay (NCATS).
Records with an inconclusive call do not appear. Calls of active or inactive are those of the source. Calls follow the shape of the dose curve; as a rule, active = well fitted curve in the direction sought with a large enough effect; inconclusive = small, poorly fitted or top-dose-only effect, or another doubt; inactive = no such curve, though single readings can be large; an effect the other way counts as inactive or inconclusive.

Key:
HEK293 = assay: Cytotoxic Profiling of Annotated Libraries Using Quantitative High-Throughput Screening (AID 1296008); details: Five cell lines viability, CellTiter-Glo ATP luminescence, 48-72 h; max response: stronger effect = lower value; also: nearly all actives have a fitted effect of over 60% in size
How it was run: (§1)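 Compounds were pin-transferred onto cells and incubated 48 or 72 hr at 37 degree Celsius, 95% humidity. CellTiter-Glo was added, plates sat 10 min at room temperature, then ATP-coupled luminescence was imaged as the viability read-out.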

HaCat = assay: as above; details: Five cell lines viability, CellTiter-Glo ATP luminescence, 48-72 h; max response: stronger effect = lower value
How it was run: as §1

KB-3-1 = assay: as above; details: Five cell lines viability, CellTiter-Glo ATP luminescence, 48-72 h; max response: stronger effect = lower value
How it was run: as §1

NIH3T3 = assay: as above; details: Five cell lines viability, CellTiter-Glo ATP luminescence, 48-72 h; max response: stronger effect = lower value
How it was run: as §1

C33A = assay: Primary qHTS to identify gynecologic anti-cancer compounds using libraries of approved drugs and bioactive compounds (AID 1345084); details: Gynecologic cancer cell panel viability, ATPlite luminescence, 48 h; series mostly up to 57.5 µM; also: nearly all actives have a fitted effect of over 55% in size
How it was run: (§2)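 Cells, 1,000 per well, were allowed to settle for 16 h at 37 C before compound addition. Five concentrations were tested for 48 h, and viability was read by ATPlite luminescence after 15 min at room temperature.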

CAOV3 = assay: as above; details: Gynecologic cancer cell panel viability, ATPlite luminescence, 48 h; series mostly up to 57.5 µM
How it was run: as §2

Es-2 = assay: as above; details: Gynecologic cancer cell panel viability, ATPlite luminescence, 48 h; series mostly up to 57.5 µM
How it was run: as §2

HeLa = assay: as above; details: Gynecologic cancer cell panel viability, ATPlite luminescence, 48 h; series mostly up to 57.5 µM
How it was run: as §2

Hek293T = assay: as above; details: Gynecologic cancer cell panel viability, ATPlite luminescence, 48 h, control line for the selectivity index; series mostly up to 57.5 µM
How it was run: as §2

JEG-3 = assay: as above; details: Gynecologic cancer cell panel viability, ATPlite luminescence, 48 h; series mostly up to 57.5 µM
How it was run: as §2

CASKI = assay: as above; details: Gynecologic cancer cell panel viability, ATPlite luminescence, 48 h; series mostly up to 57.5 µM
How it was run: as §2
% is scaled to controls: 0 for no effect and ±100 for the full control effect; potency is read from the fitted curve at half-maximal effect.

Cc1c(F)cc(C(=O)NC2CC2)cc1-c1c(F)cn2c(C(C)(C)C)nnc2c1F
inactive: max response (HEK293) -22.1% | max response (HaCat) -0.453% | max response (KB-3-1) -2.87% | max response (NIH3T3) -8.04% | Potency (C33A) | Potency (CAOV3) | Potency (Es-2) | Potency (HeLa) | Potency (Hek293T) | Potency (JEG-3)

COCCN1CCN(Cc2ccc(-c3n[nH]c4c3C(=O)c3c(NC(=O)NN5CCOCC5)cccc3-4)cc2)CC1
active: Potency (HEK293) 0.206 µM | Potency (HaCat) 0.231 µM | Potency (KB-3-1) 0.146 µM | Potency (NIH3T3) 0.517 µM | Potency (CASKI) 0.282 µM | Potency (Es-2) 0.316 µM | Potency (Hek293T) 0.178 µM
inactive: Potency (C33A) | Potency (CAOV3) | Potency (JEG-3)

CC1=C(CCC(C)CC(=O)O)[C@@]2(C)CCCC(C)(C)C2CC1=O (stereo partly specified)
inactive: max response (HEK293) 0.185% | max response (HaCat) -7.07% | max response (KB-3-1) -1.22% | max response (NIH3T3) -3.99% | Potency (C33A) | Potency (CAOV3) | Potency (CASKI) | Potency (Es-2) | Potency (HeLa) | Potency (JEG-3)

CC1=CC2C(CC1OC1OC(CO)C(O)C(O)C1O)C(C)CC(=O)C2C(C)C (stereo unspecified)
inactive: max response (HEK293) -0.187% | max response (HaCat) -4.3% | outcome (KB-3-1) | max response (NIH3T3) 1.5% | Potency (C33A) | Potency (CAOV3) | Potency (Es-2) | Potency (HeLa) | Potency (Hek293T) | Potency (JEG-3)

CC(=O)OC1/C(C)=C/C(=O)C(OC(C)=O)C(C)(C)/C=C/C(C)C(=O)C2(OC(C)=O)CC(C)C(OC(=O)c3ccccc3)C12 (stereo unspecified)
inactive: max response (HEK293) -22.9% | max response (HaCat) -9.17% | outcome (KB-3-1) | max response (NIH3T3) -16.3% | Potency (C33A) | Potency (CAOV3) | Potency (CASKI) | Potency (HeLa) | Potency (Hek293T) | Potency (JEG-3)

CC1(C)CC[C@@]2(C(=O)O[C@@H]3O[C@H](CO)[C@@H](O)[C@H](O)[C@H]3O)C(C1)C1=CCC3[C@@]4(C)CC[C@@H](O[C@@H]5O[C@H](C(=O)O)[C@@H](O[C@@H]6OC[C@@H](O)[C@H](O)[C@H]6O)[C@H](O[C@@H]6OC[C@](O)(CO)[C@H]6O)[C@H]5O)C(C)(C)C4CC[C@@]3(C)[C@]1(C)C[C@H]2O (stereo partly specified)
inactive: max response (HEK293) -3.68% | max response (HaCat) 4.43% | outcome (KB-3-1) | max response (NIH3T3) -2.09% | activity change, negative = cytotoxicity (C33A) -0.239% [at 11.6 µM] | activity change, negative = cytotoxicity (CAOV3) -43.7% [at 11.6 µM] | activity change, negative = cytotoxicity (CASKI) -25.1% [at 11.6 µM] | activity change, negative = cytotoxicity (Es-2) -7.12% [at 11.6 µM] | activity change, negative = cytotoxicity (Hek293T) 3.52% [at 11.6 µM] | activity change, negative = cytotoxicity (JEG-3) -1.03% [at 11.6 µM]

CC1=C(C)C(=O)OC(C(C)C2CCC3C4C5OC5C5(O)CC(OC6OC(CO)C(OC7OC(C)C(O)C(O)C7O)C(O)C6O)CC(O)C5(C)C4CCC23C)C1 (stereo unspecified)
inactive: max response (HEK293) -0.932% | max response (HaCat) 4.81% | outcome (KB-3-1) | max response (NIH3T3) 3.69% | Potency (C33A) | Potency (CASKI) | Potency (Es-2) | Potency (HeLa) | Potency (Hek293T) | Potency (JEG-3)

Cc1nc([C@](C)(O)CO)sc1-c1cnc(N)c(O[C@H](C)c2cc(F)ccc2-n2nccn2)c1
active: Potency (HEK293) 13 µM | Potency (HaCat) 14.6 µM | Potency (KB-3-1) 18.4 µM | Potency (NIH3T3) 2.06 µM | Potency (HeLa) 8.91 µM
inactive: Potency (C33A) | Potency (CAOV3) | Potency (CASKI) | Potency (Es-2) | Potency (JEG-3)

CC1(C)CC[C@]2(C(=O)O[C@@H]3O[C@H](CO)[C@@H](O)[C@H](O)[C@H]3O)CC[C@]3(C)C(=CCC4[C@@]5(C)C[C@@H](O)[C@H](O)[C@@](C)(CO)C5CC[C@]43C)C2[C@@H]1O (stereo partly specified)
inactive: max response (HEK293) -3.93% | max response (HaCat) -9.78% | outcome (KB-3-1) | max response (NIH3T3) 2.98% | Potency (C33A) | Potency (CAOV3) | Potency (CASKI) | Potency (HeLa) | Potency (Hek293T) | Potency (JEG-3)

CO[C@H]1C[C@@H]2CC[C@@H](C)[C@@](O)(O2)C(=O)C(=O)N2CCCC[C@H]2C(=O)O[C@H]([C@H](C)C[C@@H]2CC[C@H](n3cnnn3)[C@H](OC)C2)CC(=O)[C@H](C)/C=C(\C)[C@@H](O)[C@@H](OC)C(=O)[C@H](C)C[C@H](C)/C=C/C=C/C=C/1C
inactive: max response (HaCat) -3.38% | max response (KB-3-1) -0.0133% | max response (NIH3T3) 0.445% | Potency (C33A) | Potency (CAOV3) | Potency (CASKI) | Potency (Es-2) | Potency (HeLa) | Potency (JEG-3)
active: Potency (HEK293) 0.0252 µM

C=C1C(=O)O[C@@H]2/C=C(\C)C(=O)/C=C/[C@](C)(O)C[C@@H](OC(=O)C(C)C)[C@@H]12
active: Potency (HEK293) 0.805 µM | Potency (HaCat) 2.02 µM | Potency (KB-3-1) 7.18 µM | Potency (NIH3T3) 2.55 µM | Potency (C33A) 8.91 µM | Potency (CAOV3) 2.82 µM | Potency (Es-2) 3.16 µM | Potency (Hek293T) 4.47 µM

COC(C(=O)N1Cc2[nH]nc(NC(=O)c3ccc(N4CCN(C)CC4)cc3)c2C1)c1ccccc1 (stereo unspecified)
active: Potency (HEK293) 1.64 µM | Potency (HaCat) 5.8 µM | Potency (KB-3-1) 8.2 µM | Potency (NIH3T3) 4.11 µM | Potency (CAOV3) 1.41 µM
inactive: Potency (C33A) | Potency (Es-2) | Potency (JEG-3)

NC(=O)c1cnc(NCCc2ccc(O)c(Cl)c2)nc1NCc1ccccc1
inactive: Potency (C33A) | Potency (CAOV3) | Potency (JEG-3)
active: Potency (HEK293) 6.51 µM | Potency (HaCat) 14.6 µM | Potency (KB-3-1) 16.4 µM | Potency (NIH3T3) 5.17 µM | Potency (Es-2) 15.8 µM | Potency (HeLa) 25.1 µM | Potency (Hek293T) 20 µM
